Experimental data from PubChem BioAssay (Tox21).
Inconclusive results are not listed. Active and inactive are the calls of the source. Unless noted, calls come from the whole dose curve; as a rule, active = well fitted curve in the direction sought with a large enough effect in the repeat runs; inconclusive = weak or mixed curves; inactive = no such curve, though single readings can be large; an effect the other way counts as inactive or inconclusive.

What was measured:
[1] = target: Thyrotropin receptor (Homo sapiens) (UniProt P16473); assay: qHTS assay to identify small molecule agonists of the thyroid stimulating hormone receptor (TSHR) signaling pathway (AID 1224843; calls by dose curve; note: nearly all actives have a fitted effect of over 45% in size)
How it was run: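 Screening of the Tox21 10K collection used HEK293 cells engineered with TSHR at 800 cells per well. After a 30-min room-temperature compound exposure, HTRF cAMP reagents were added and fluorescence recorded 1 h later.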

[2] = qHTS assay to identify small molecule agonists of the hypoxia (HIF-1) signaling pathway - cell viability counter screen (AID 1224844; calls by dose curve; note: nearly all actives have a fitted effect of over 50% in size)
How it was run: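 Cells (HRE-bla ME-180, 2,000 per well) sat 5 hrs at 37C, got compound for 17 hrs, were read for CCF4-AM FRET, and were finally lysed with CellTiter-Glo for a 30 min room-temperature luminescence read.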

[3] = qHTS assay to identify small molecule agonists of H2AX (AID 1224845; active = well fitted activation curve with a large enough effect in the signal ratio in the repeat runs, not every such curve was filed as active; the % refers to the signal ratio)
How it was run: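 Phospho-H2AX Ser139 measured by HTRF (ex 320 nm; em 665 and 620 nm) after 24 hr antibody incubation. Compounds, 15 concentrations, 0.76% DMSO, were applied to CHO-K1 cells for 3hr at 37C before lysis.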

[4] = qHTS assay to identify small molecule agonists of the hypoxia (HIF-1) signaling pathway (AID 1224846; active = well fitted activation curve with a large enough effect in the signal ratio in the repeat runs, not every such curve was filed as active; the % refers to the signal ratio)
How it was run: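 A low-serum medium (0.5% dialyzed FBS) holding 2,000 HRE-bla ME-180 cells per well is preincubated for 5 hrs, dosed with compounds by pintool, and kept a further 17 hrs at 37C, 5% CO2 before CCF4-AM FRET detection of beta-lactamase.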

[5] = qHTS assay to identify small molecule agonists of H2AX - cell viability counter screen (AID 1224847; calls by dose curve;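 note: wild-type CHO-K1 cells; top concentration of the series differs between compounds; nearly all actives have a fitted effect of over 30% in size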)
How it was run: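 For this counter screen, overnight-attached CHO-K1 cells received test compounds (15 concentrations, 0.76% DMSO final); 3 hr later at 37C, CellTiter-Glo reagent was added and luminescence recorded after 30 min at room temperature.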

[6] = qHTS RealTime-Glo MT Cell Viability Assay in HepG2 cells - 24 hour (AID 1224867); note: nearly all actives have a fitted effect of over 50% in size
How it was run: (§1)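 Cells + NanoLuc/prosubstrate dispensed (600 cells/well) → 5 h at 37 C/5% CO2 → compounds in DMSO transferred → 40 h incubation at 37 C, luminescence read at 0, 8, 16, 24, 32, 40 h.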

[7] = qHTS RealTime-Glo MT Cell Viability Assay in HEK293 cells - 32 hour (AID 1224868); note: top concentration of the series differs between compounds; nearly all actives have a fitted effect of over 50% in size
How it was run: (§2)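 Tox21 10K qHTS, HEK293, 600 cells/well, RealTime-Glo reagent co-dispensed with cells; 5 h preincubation, compound by pintool, 37 C, luminescence at 0–40 h.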

[8] = A CellTox Green Cytotoxicity Assay to monitor cytotoxicity in HEK293 cells - 0 hour (AID 1224869); note: nearly all actives have a fitted effect of over 50% in size
How it was run: (§3)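 Fluorescence intensity, read at 0, 8, 16, 24, 32 and 40 h of compound treatment, reflected dye binding to DNA of dead HEK293 cells; compounds (23 nL, DMSO) were added 5 h after plating cells with reagent.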

[9] = qHTS RealTime-Glo MT Cell Viability Assay in HepG2 cells - 40 hour (AID 1224870); note: nearly all actives have a fitted effect of over 50% in size
How it was run: (§4)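 Real-time viability: cells seeded at 600 per well together with NanoLuc and cell-permeant prosubstrate, compounds added after 5 h incubation. Luminescence tracked at 0, 8, 16, 24, 32 and 40 h of exposure.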

[10] = qHTS RealTime-Glo MT Cell Viability Assay in HEK293 cells - 16 hour (AID 1224872)
How it was run: as §2

[11] = qHTS RealTime-Glo MT Cell Viability Assay in HepG2 cells - 8 hour (AID 1224873); note: nearly all actives have a fitted effect of over 55% in size
How it was run: as §4

[12] = qHTS RealTime-Glo MT Cell Viability Assay in HEK293 cells - 40 hour (AID 1224874); details: RealTime-Glo luminescence, hits give low values; note: nearly all actives have a fitted effect of over 50% in size
How it was run: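 Viable HEK293 cells reduce a cell-permeant prosubstrate; the product diffuses out and is consumed by NanoLuc in the medium to give light. Compounds went in after a 5 h incubation and plates were read over the treatment course.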

[13] = A CellTox Green Cytotoxicity Assay to monitor cytotoxicity in HEK293 cells - 24 hour (AID 1224875); note: series mostly up to about 77 µM; nearly all actives have a fitted effect of over 45% in size
How it was run: as §3

[14] = A CellTox Green Cytotoxicity Assay to monitor cytotoxicity in HepG2 cells - 16 hour (AID 1224876); note: nearly all actives have a fitted effect of over 45% in size
How it was run: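 Using 1536-well format, dye-containing HepG2 suspension was seeded, allowed 5 h at 37 C/5% CO2, dosed by pintool with compounds, positive and negative controls, and imaged for fluorescence across 40 h.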

[15] = qHTS RealTime-Glo MT Cell Viability Assay in HepG2 cells - 32 hour (AID 1224877); note: nearly all actives have a fitted effect of over 55% in size
How it was run: as §1

[16] = A CellTox Green Cytotoxicity Assay to monitor cytotoxicity in HEK293 cells - 40 hour (AID 1224871); note: nearly all actives have a fitted effect of over 45% in size
How it was run: as §3
% is set by controls: 0 for no effect and ±100 for the full control effect.

Thyrotropin receptor (Homo sapiens), sequence (P16473 whole entry, looked up): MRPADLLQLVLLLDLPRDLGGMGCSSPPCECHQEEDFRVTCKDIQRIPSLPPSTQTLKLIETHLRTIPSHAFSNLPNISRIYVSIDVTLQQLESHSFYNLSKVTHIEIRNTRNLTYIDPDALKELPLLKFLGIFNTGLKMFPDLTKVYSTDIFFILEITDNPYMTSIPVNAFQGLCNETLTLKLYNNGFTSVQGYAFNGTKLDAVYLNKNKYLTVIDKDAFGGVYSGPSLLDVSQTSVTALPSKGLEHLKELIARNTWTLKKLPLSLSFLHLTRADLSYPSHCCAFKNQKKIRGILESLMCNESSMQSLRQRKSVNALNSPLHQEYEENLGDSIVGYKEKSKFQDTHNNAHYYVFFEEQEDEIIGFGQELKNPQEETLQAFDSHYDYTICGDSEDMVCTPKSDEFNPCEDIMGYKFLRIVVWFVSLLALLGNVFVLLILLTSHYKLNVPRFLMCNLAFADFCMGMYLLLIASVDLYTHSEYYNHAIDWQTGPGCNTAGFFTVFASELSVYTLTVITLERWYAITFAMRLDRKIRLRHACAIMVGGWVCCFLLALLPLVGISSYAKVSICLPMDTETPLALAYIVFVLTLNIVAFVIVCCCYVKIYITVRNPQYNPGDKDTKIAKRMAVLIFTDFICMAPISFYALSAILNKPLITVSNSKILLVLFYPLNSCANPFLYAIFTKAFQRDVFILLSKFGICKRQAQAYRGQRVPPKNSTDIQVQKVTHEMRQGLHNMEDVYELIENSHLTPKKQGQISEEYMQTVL

CCCCc1ccc(Cl)cc1
inactive: Potency [1] | outcome [2] | outcome [3] | outcome [4] | outcome [5] | outcome [6] | outcome [7] | outcome [8] | outcome [9] | outcome [10] | outcome [11] | max response [12] 8.05% | Potency [13] | Potency [14] | outcome [15]

CC(C)C(C)C
inactive: Potency [1] | outcome [2] | outcome [3] | outcome [4] | outcome [5] | outcome [6] | outcome [7] | outcome [9] | Potency [16] | outcome [10] | outcome [11] | Potency [13] | Potency [14] | outcome [15]

CCN(CC)CC
inactive: Potency [1] | outcome [2] | outcome [3] | outcome [4] | outcome [5] | outcome [6] | outcome [7] | outcome [9] | Potency [16] | outcome [10] | outcome [11] | max response [12] -12.9% | Potency [14] | outcome [15]

CCCCCCCCCCCCCCBr
inactive: Potency [1] | outcome [2] | outcome [3] | outcome [4] | outcome [5] | outcome [6] | outcome [7] | outcome [9] | Potency [16] | outcome [11] | Potency [13] | Potency [14] | outcome [15]

N#Cc1cc(NC(=O)C(=O)O)c(Cl)c(NC(=O)C(=O)O)c1
inactive: Potency [1] | outcome [2] | outcome [3] | outcome [4] | outcome [5] | outcome [6] | outcome [7] | outcome [8] | outcome [9] | Potency [16] | outcome [11] | max response [12] -0.333% | Potency [14] | outcome [15]

O=C1c2ccccc2C(=O)N1CO
inactive: Potency [1] | outcome [2] | outcome [3] | outcome [4] | outcome [5] | outcome [6] | outcome [8] | outcome [9] | outcome [10] | outcome [11] | max response [12] -6.25% | Potency [13] | Potency [14] | outcome [15]

COc1ccccc1N1CCN(CC(O)COc2cc(OC)c(OC)c(OC)c2)CC1 (stereo not given)
inactive: Potency [1] | outcome [2] | outcome [3] | outcome [4] | outcome [5] | outcome [6] | outcome [7] | outcome [8] | outcome [9] | outcome [10] | outcome [11] | max response [12] 4.13% | Potency [14] | outcome [15]

C/C(=N\O)c1ccc(OCC(=O)N2CCCCC2)cc1
inactive: Potency [1] | outcome [2] | outcome [3] | outcome [4] | outcome [5] | outcome [6] | outcome [7] | outcome [9] | Potency [16] | outcome [10] | outcome [11] | max response [12] -11.7% | Potency [13] | Potency [14] | outcome [15]

CCCCCCCCCCCCCCCCN(C)C
inactive: activation [1] -17.9% [at 8.39 µM] | activity change, negative = cytotoxicity [2] -5.55% [at 6.97 µM] | activation (H2AX phosphorylation) [3] 1.56% [at 14 µM] | activation [4] -0.212% [at 7.01 µM] | activity change, negative = cytotoxicity [5] -3.36% [at 14 µM] | activity change, negative = cytotoxicity [6] -0.0663% [at 6.97 µM] | activity change, negative = cytotoxic [7] 5.99% [at 6.97 µM] | cytotoxicity [8] 1.73% [at 6.97 µM] | activity change, negative = cytotoxic [9] -1.15% [at 6.97 µM] | cytotoxicity increase [16] 4.91% [at 6.97 µM] | viability change, negative = cytotoxic [11] 3.36% [at 6.97 µM] | max response [12] 4.91% | activity change [13] 2.54% [at 6.97 µM, hits give high values] | cytotoxicity increase [14] 1.82% [at 6.97 µM] | activity change, negative = cytotoxic [15] -0.525% [at 6.97 µM]

C=C(C)C(=O)OCCCC
inactive: Potency [1] | outcome [2] | outcome [3] | outcome [4] | outcome [5] | outcome [6] | outcome [7] | outcome [8] | outcome [9] | outcome [10] | outcome [11] | max response [12] 11.4% | Potency [13] | Potency [14] | outcome [15]

CC(C)(O)c1ccc(C(C)(C)O)cc1
inactive: Potency [1] | outcome [2] | outcome [3] | outcome [4] | outcome [5] | outcome [6] | outcome [7] | outcome [9] | Potency [16] | outcome [10] | outcome [11] | max response [12] 0.887% | Potency [13] | Potency [14] | outcome [15]

NC[C@H]1O[C@H](O[C@H]2[C@H](O)[C@@H](O[C@H]3O[C@H](CO)[C@@H](O)[C@H](N)[C@H]3O)[C@H](N)C[C@@H]2N)[C@H](N)[C@@H](O)[C@@H]1O
inactive: activation [1] -7.89% [at 19 µM] | activity change, negative = cytotoxicity [2] 6.36% [at 15.8 µM] | activation (H2AX phosphorylation) [3] -4.26% [at 31.6 µM] | activation [4] -0.993% [at 15.8 µM] | activity change, negative = cytotoxicity [5] -0.161% [at 31.6 µM] | activity change, negative = cytotoxicity [6] 0.499% [at 15.8 µM] | activity change, negative = cytotoxic [7] 4.09% [at 15.8 µM] | cytotoxicity [8] -1.07% [at 15.8 µM] | activity change, negative = cytotoxic [9] 0.593% [at 15.8 µM] | viability change, negative = cytotoxic [11] 4% [at 15.8 µM] | max response [12] 5.23% | activity change [13] 0.657% [at 15.8 µM, hits give high values] | cytotoxicity increase [14] 0.586% [at 15.8 µM] | activity change, negative = cytotoxic [15] 3.63% [at 15.8 µM]

CSC(=O)c1cccc2nnsc12
inactive: Potency [1] | outcome [2] | outcome [3] | outcome [4] | outcome [5] | outcome [6] | outcome [7] | outcome [8] | outcome [9] | outcome [10] | outcome [11] | Potency [13] | Potency [14] | outcome [15]

C/C=C(\C)C=O
inactive: Potency [1] | outcome [2] | outcome [3] | outcome [4] | outcome [5] | outcome [6] | outcome [8] | outcome [9] | Potency [16] | outcome [10] | outcome [11] | max response [12] 8.23% | Potency [13] | Potency [14] | outcome [15]

COc1cc(S(N)(=O)=O)cc(C(=O)O)c1OC
inactive: Potency [1] | outcome [2] | outcome [3] | outcome [4] | outcome [5] | outcome [6] | outcome [8] | outcome [9] | Potency [16] | outcome [10] | outcome [11] | Potency [13] | Potency [14] | outcome [15]

CN(C)CCCN(C)C
inactive: activation [1] -10.3% [at 8.39 µM] | activity change, negative = cytotoxicity [2] 11.5% [at 6.97 µM] | activation (H2AX phosphorylation) [3] 0.536% [at 14 µM] | activation [4] -0.634% [at 7.01 µM] | activity change, negative = cytotoxicity [5] 0.19% [at 14 µM] | activity change, negative = cytotoxicity [6] 0.293% [at 6.97 µM] | activity change, negative = cytotoxic [7] 0.277% [at 6.97 µM] | activity change, negative = cytotoxic [9] 1.14% [at 6.97 µM] | cytotoxicity increase [16] -1.24% [at 6.97 µM] | activity change, negative = cytotoxicity [10] -4.3% [at 6.97 µM] | viability change, negative = cytotoxic [11] 0.94% [at 6.97 µM] | max response [12] 0.838% | activity change [13] -1.21% [at 6.97 µM, hits give high values] | cytotoxicity increase [14] -15.4% [at 6.97 µM] | activity change, negative = cytotoxic [15] 0.21% [at 6.97 µM]
